# “And” between values parts separate entries of the source, which are not always exact repeats. Identical values can stand only once. The campaign covered roughly 5,500 compounds. About 2,000 (36%) were called active. Inconclusive results (about 18%) are left out. This is one part of the list. Unmarked numbers belong to inactive results. Rule as the data show it: active = normalized growth mostly below about 0.91 (no sharp cut-off); inconclusive = no clear call, values can overlap the other calls; inactive = mostly above about 0.92.
# Assay: chemical genetic growth profiling, strain panel (AID 1159580);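 also: tested at 20 µM; growth read once vehicle control cultures reached saturation at 30 °C; 1 = growth at the plate median or of vehicle wells; lower values mean less growth of the strain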
# Details: S. cerevisiae deletion strains, growth OD
structure (smiles),measurement,setting,value
O=c1c(O)cc([C@H]2Oc3cc(O)cc(O)c3C[C@H]2O)cc2c([C@H]3Oc4cc(O)cc(O)c4C[C@H]3O)cc(O)c(O)c12,normalized growth,"locus YAL013W, strain DEP1, active compounds read low",1.01
same,normalized growth,"locus YAL021C, strain ccr4, active compounds read low",1.01
same,normalized growth,"locus YAL026C, strain drs2, active compounds read low",1.04
same,normalized growth,"locus YAL030W, strain snc1, active compounds read low",1.04
same,normalized growth,"locus YBL061C, strain skt5, active compounds read low",1.03
same,normalized growth,"locus YBR009C, strain hhf1, active compounds read low",1.04
same,normalized growth,"locus YBR021W, strain FUR4, active compounds read low",1.01
same,normalized growth,"locus YBR023C, strain chs3, active compounds read low",1.02
same,normalized growth,"locus YBR171W, strain sec66, active compounds read low",1.06
same,normalized growth,"locus YBR229C, strain ROT2, active compounds read low",0.998
same,normalized growth,"locus YBR231C, strain swc5, active compounds read low",1.02
same,normalized growth,"locus YBR279W, strain paf1, active compounds read low",1.02
same,normalized growth,"locus YCL011C, strain gbp2, active compounds read low",1.04
same,normalized growth,"locus YCL016C, strain dcc1, active compounds read low",1.02
same,normalized growth,"locus YCL029C, strain bik1, active compounds read low",0.998
same,normalized growth,"locus YCL069W, strain vba3, active compounds read low",1.03
same,normalized growth,"locus YCR088W, strain abp1, active compounds read low",1.04
same,normalized growth,"locus YDL005C, strain med2, active compounds read low",1.05
same,normalized growth,"locus YDL035C, strain GPR1, active compounds read low",1.03
same,normalized growth,"locus YDL040C, strain nat1, active compounds read low",1.04
same,normalized growth,"locus YDL074C, strain BRE1, active compounds read low",1.04
same,normalized growth,"locus YDL101C, strain DUN1, active compounds read low",1.02
same,normalized growth,"locus YDL185W, strain tfp1, active compounds read low",1.01
same,normalized growth,"locus YDL192W, strain arf1, active compounds read low",1
same,normalized growth,"locus YDR001C, strain nth1, active compounds read low",1.03
same,normalized growth,"locus YDR069C, strain doa4, active compounds read low",0.995
same,normalized growth,"locus YDR101C, strain arx1, active compounds read low",1.02
same,normalized growth,"locus YDR137W, strain rgp1, active compounds read low",1.03
same,normalized growth,"locus YDR159W, strain sac3, active compounds read low",1.1
same,normalized growth,"locus YDR162C, strain NBP2, active compounds read low",1.03
same,normalized growth,"locus YDR195W, strain ref2",1.04
same,normalized growth,"locus YDR297W, strain sur2, active compounds read low",1.02
same,normalized growth,"locus YDR318W, strain mcm21, active compounds read low",1.02
same,normalized growth,"locus YDR334W, strain swr1, active compounds read low",1.03
same,normalized growth,"locus YDR335W, strain msn5, active compounds read low",1.02
same,normalized growth,"locus YDR388W, active compounds read low",0.995
same,normalized growth,"locus YDR392W, strain spt3, active compounds read low",1.03
same,normalized growth,"locus YDR502C, strain sam2, active compounds read low",1.03
same,normalized growth,"locus YEL003W, strain gim4, active compounds read low",1.03
same,normalized growth,"locus YEL037C, strain rad23, active compounds read low",1.02
same,normalized growth,"locus YEL061C, strain CIN8 (second series), active compounds read low",1.04
same,normalized growth,"locus YEL061C, strain CIN8, active compounds read low",1.01
same,normalized growth,"locus YER015W, strain faa2, active compounds read low",1.01
same,normalized growth,"locus YER016W, strain bim1, active compounds read low",1.04
same,normalized growth,"locus YER110C, active compounds read low",1.03
same,normalized growth,"locus YER111C, strain swi4, active compounds read low",1.01
same,normalized growth,"locus YER155C, strain BEM2 (second series), active compounds read low",1.08
same,normalized growth,"locus YER155C, strain BEM2, active compounds read low",1.05
same,normalized growth,"locus YER167W, strain BCK2, active compounds read low",1.02
same,normalized growth,"locus YFR010W, strain ubp6, active compounds read low",1.03
same,normalized growth,"locus YGL078C, strain dbp3, active compounds read low",1.01
same,normalized growth,"locus YGL086W, strain mad1, active compounds read low",1.02
same,normalized growth,"locus YGL167C, strain pmr1, active compounds read low",1.03
same,normalized growth,"locus YGL173C, strain kem1, active compounds read low",1.03
same,normalized growth,"locus YGL227W, strain vid30, active compounds read low",1.05
same,normalized growth,"locus YGL240W, strain doc1, active compounds read low",1.06
same,normalized growth,"locus YGL248W, strain PDE1, active compounds read low",0.998
same,normalized growth,"locus YGL253W, strain hxk2, active compounds read low",1.05
same,normalized growth,"locus YGR135W, strain pre9, active compounds read low",1.01
same,normalized growth,"locus YGR252W, strain gcn5, active compounds read low",1.01
same,normalized growth,"locus YHR013C, strain ard1, active compounds read low",1.05
same,normalized growth,"locus YHR027C, strain rpn1, active compounds read low",1.02
same,normalized growth,"locus YHR030C, strain SLT2, active compounds read low",0.985
same,normalized growth,"locus YHR079C, strain IRE1 (second series), active compounds read low",1.02
same,normalized growth,"locus YHR079C, strain IRE1, active compounds read low",0.999
same,normalized growth,"locus YHR094C, strain hxt1, active compounds read low",1.02
same,normalized growth,"locus YHR129C, strain ARP1, active compounds read low",1.01
same,normalized growth,"locus YHR142W, strain chs7, active compounds read low",1.05
same,normalized growth,"locus YHR200W, strain rpn10, active compounds read low",0.994
same,normalized growth,"locus YIL066C, strain RNR3, active compounds read low",1.02
same,normalized growth,"locus YIL073C, strain SPO22, active compounds read low",1.1
same,normalized growth,"locus YIL125W, strain kgd1, active compounds read low",1.02
same,normalized growth,"locus YIR030C, strain dcg1, active compounds read low",1.01
same,normalized growth,"locus YJL092W, strain hpr5, active compounds read low",1.03
same,normalized growth,"locus YJL095W, strain BCK1 (second series), active compounds read low",1.02
same,normalized growth,"locus YJL095W, strain BCK1, active compounds read low",0.995 and 1.01
same,normalized growth,"locus YJL115W, strain asf1, active compounds read low",1.05
same,normalized growth,"locus YJL129C, strain trk1, active compounds read low",1.14 [resistant] (active)
same,normalized growth,"locus YJL134W, strain LCB3, active compounds read low",1.02
same,normalized growth,"locus YJL154C, strain vps35, active compounds read low",1.04
same,normalized growth,"locus YJL164C, strain tpk1, active compounds read low",1.01
same,normalized growth,"locus YJL166W, strain qcr8, active compounds read low",1.05
same,normalized growth,"locus YJL168C, strain set2, active compounds read low",1.02
same,normalized growth,"locus YJL187C, strain SWE1 (second series), active compounds read low",0.997
same,normalized growth,"locus YJR043C, strain POL32, active compounds read low",1.03
